Screening results (PubChem BioAssay)
This is a sample that favours compounds with a hit; in the whole collection about 1.3% have one here.
Vif-APOBEC3F blk = inhibitors of Vif-A3F interaction | HeLa A3F-eYFP + Vif (tagged APOBEC3F with the HIV-1 protein that degrades it), YFP fluorescence increase | Potency, µM (titrated, usually from 46.1 µM), for inactives: at the top dose activity, negative = active | actives 0.2% (n = 390,000) | AID 602313; note: potency is the fitted concentration of half-maximal effect; % of control where 0% means no effect; nearly all actives have a fitted effect of over 65% in size
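HeLa cells stably expressing A3F-eYFP plus Vif, plated and incubated overnight at 37 deg C, then exposed to compounds overnight at 37 deg C. Blocked degradation read as raised yellow fluorescence (Ex 488/Em 500-530).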
Vif-A3G inh = blocks the Vif interaction with human APOBEC3G. HeLa A3G-eYFP + Vif (tagged APOBEC3G with the HIV-1 protein that degrades it), YFP fluorescence, overnight. Potency, µM (highest dose often 46.1 µM), inactives show at the top dose activity, negative = active, usual class: inhibitors. actives 0.076% (n = 410,000); note: potency is the fitted concentration of half-maximal effect; % is set by controls: 0 for no effect and ±100 for the full control effect; nearly all actives have a fitted effect of over 60% in size
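Read-out is eYFP fluorescence (Ex 488/Em 500-530) from Vif-expressing HeLa A3G-eYFP cells; more signal means A3G escaped Vif-mediated degradation. Cells plated overnight, compound pinned in, incubated overnight at 37 deg C.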
TRPML1 blocker = inhibitors of human TRPML1 channel | AID 624415 | actives 0.02% (n = 390,000) | TRPML1-inducible cells, Ca2+ dye fluorescence, FDSS; active compounds read low; inhibition of EC80 agonist-evoked calcium signal | Q9GZU1 | activity change, negative = inhibition, % (concentration not given with the values); in the data active = activity change below about -50%; inconclusive = between about -30% and that limit;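 note: stimulus is agonist 54-4 at its EC80 concentration; % is set by controls: 0 for no effect and ±100 for the full control effect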
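TRPML1-DL cells, Tet-induced overnight (~16 h, 37 °C) at 1,500 cells/well, were loaded with Ca8 no-wash dye plus quencher for 45-90 min at room temperature. Compounds were pinned during FDSS kinetic reading; agonist 54-4 at EC80 (4 uM final) then added.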
TRPML1 ag = activates the human TRPML1 channel. actives 0.12% (n = 410,000). activation, % (no concentration beside the values). TRPML1-expressing cells, Ca2+ dye fluorescence, FDSS; in the data active = activation above about 50%; inconclusive = mostly about 30% to 49%; note: 0% is about no effect
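TRPML1-DL cells, Tet-induced overnight (~16 h, 37 degrees C), loaded 45-90 min at room temperature with Ca8 no-wash calcium dye plus quencher. FDSS fluorescence: 10 s baseline, compound pin-transfer, 110 s agonist read, then EC80 54-4 (4uM final) and 110 s antagonist read.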
12-LOX inh = ALOX12 (human) lipoxygenase inhibition. AID 1671190. actives 1.1% (n = 580,000). P18054. purified 12hLO, xylenol orange hydroperoxide absorbance. Potency, µM (doses to about 108 µM), without a hit: at the highest dose activity change, negative = inhibition, actives largely listed as inhibitors; note: potency is the fitted concentration of half-maximal effect; % is set by controls: 0 for no effect and ±100 for the full control effect
Target sequence (P18054 whole entry, looked up): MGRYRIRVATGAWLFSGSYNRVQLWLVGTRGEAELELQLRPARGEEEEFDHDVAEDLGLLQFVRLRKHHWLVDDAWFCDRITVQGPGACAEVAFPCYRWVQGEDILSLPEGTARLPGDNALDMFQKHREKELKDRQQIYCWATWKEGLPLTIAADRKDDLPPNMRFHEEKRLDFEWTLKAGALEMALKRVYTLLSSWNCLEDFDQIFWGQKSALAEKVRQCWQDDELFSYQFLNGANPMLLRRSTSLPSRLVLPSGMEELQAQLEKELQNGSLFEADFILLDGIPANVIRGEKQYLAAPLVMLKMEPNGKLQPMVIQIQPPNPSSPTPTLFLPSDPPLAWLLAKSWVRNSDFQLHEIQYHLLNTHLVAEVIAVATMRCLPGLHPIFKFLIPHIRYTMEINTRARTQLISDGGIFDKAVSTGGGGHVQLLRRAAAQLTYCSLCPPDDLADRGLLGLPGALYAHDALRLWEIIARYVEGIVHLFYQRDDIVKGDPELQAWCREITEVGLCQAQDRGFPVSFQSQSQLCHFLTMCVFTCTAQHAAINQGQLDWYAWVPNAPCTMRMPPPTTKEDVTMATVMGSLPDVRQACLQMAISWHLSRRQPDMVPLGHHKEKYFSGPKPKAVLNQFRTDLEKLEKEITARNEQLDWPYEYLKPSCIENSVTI
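Purified human 12hLO at 150 nM in 25 mM Hepes, 0.01% Triton X-100, pH 7.0, preincubated 15 min at room temperature with compound. Reaction started with 40 uM arachidonic acid, 30 min at room temperature. Hydroperoxide measured by Fe-xylenol orange, 573/405 nm absorbance ratio.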
Glioma ERSR ind = ER stress response induction in glioma; U87-MG GRP78 promoter luciferase reporter, 16 h; Potency, µM, for inactives: at the highest dose activation, most hits filed as activators; actives 0.02% (n = 420,000); note: potency is the fitted concentration of half-maximal effect; series mostly up to about 76 µM; % of control where 0% means no effect; nearly all actives have a fitted effect of over 35% in size
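Stably transfected U87-MG human glioma cells carrying a GRP78-based luminescent sensor were seeded at 1000 cells/well, pin-dosed with compounds and incubated 16 h. Luciferase reagent was then added, and end-point luminescence was read after 10 min at room temperature.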
An asterisk follows results filed as active. Unless noted, calls come from the whole dose curve; as a rule, active = well fitted curve in the direction sought with a large enough effect; inconclusive = small, poorly fitted or top-dose-only effect, or another doubt; inactive = no such curve, though single readings can be large; an effect the other way counts as inactive or inconclusive.

Results for Cn1c(-c2cccc(Br)c2)cnc1NCc1ccccc1O ?
Vif-APOBEC3F blk: 13.9%; Vif-A3G inh: -0.7%; TRPML1 blocker: -1.0; TRPML1 ag: 0.0; 12-LOX inh: 14.1µM*; Glioma ERSR ind: -0.6%

Results for CCOc1ccc(NC(=O)c2nnn3c2COC(c2ccc(Cl)cc2)C3)cc1 (stereo not drawn) ?
12-LOX inh: 44.7µM*

What do the screens show for `O=C(c1[nH]ncc1Cl)N1CCOC(Cc2cccc(C(F)(F)F)c2)C1` (stereo not drawn)?
12-LOX inh: 41.2%

How did Clc1ccc(N/N=C/c2cccc(Cl)c2Cl)cc1Cl do in these assays?
12-LOX inh: 1µM*

How did COc1cc(C(=O)/C=C/c2cc(Br)c(O)c(OC)c2)ccc1OCC(=O)O do in these assays?
12-LOX inh: 10µM*

What do the screens show for `CCCCCCNc1nc2c(c(=O)n(C)c(=O)n2C)n1Cc1cccc(Cl)c1`?
12-LOX inh: -3.0%

How did COc1cc(/C=N\Nc2ccc([N+](=O)[O-])cc2)ccc1OCC(=O)Nc1ccc(C)c(C)c1 do in these assays?
Vif-APOBEC3F blk: 10µM*; Vif-A3G inh: -1.4%; TRPML1 blocker: 16.3; TRPML1 ag: 0.5; 12-LOX inh: inconclusive; Glioma ERSR ind: -0.9%

How did CC1(C)CC(=O)C2=C(C1)Nc1[nH]n(-c3ccccc3)c(=O)c1C2c1ccc(O)cc1 (stereo not drawn) do in these assays?
12-LOX inh: -7.8%

How did COc1ccc(Nc2cc(C)c3cc(C)ccc3n2)cc1 do in these assays?
12-LOX inh: 17.8µM*

Results for Cc1c(C)n2c3c(=O)[nH]c(=O)n(C)c3nc2n1CCNc1ccc(Oc2ccccc2)cc1 ?
12-LOX inh: -59.9%

What do the screens show for `COc1ccccc1N1CCN(C2CCCN(C(=O)c3cc(C4CC4)on3)C2)CC1` (stereo not drawn)?
Vif-APOBEC3F blk: -0.8%; Vif-A3G inh: -1.0%; TRPML1 blocker: -61.2*; TRPML1 ag: 1.3; 12-LOX inh: -3.9%; Glioma ERSR ind: -8.1%

What do the screens show for `COC(=O)c1cccc(NC(=S)N[C@@H]2C=C[C@@H](c3c(C)nn(-c4ccc(C(C)C)cc4)c3C)C2)c1`?
12-LOX inh: 44.7µM*

Results for NC(=S)Cc1nc(-c2ccc(Cl)cc2)cs1 ?
Vif-APOBEC3F blk: 7.8%; Vif-A3G inh: -19.7%; TRPML1 blocker: -16.5; TRPML1 ag: 2.6; 12-LOX inh: 35.5µM*; Glioma ERSR ind: -0.2%

How did O=C(CSc1cc(C(=O)NC2CC2)c2ccccc2n1)NCC1CCCO1 (stereo not drawn) do in these assays?
12-LOX inh: -8.1%

What do the screens show for `COc1cccc(NC(=O)Cn2c(C)cc(=O)n3nc(-c4cccs4)nc23)c1`?
12-LOX inh: -5.2%

Results for Cc1[nH]cnc1C(=O)N1CCOc2c(O)cc(-c3csc4ccccc34)cc2C1 ?
12-LOX inh: 24.4%

What do the screens show for `O=C(Nc1cccnc1)c1cc(Br)c(Br)s1`?
Vif-APOBEC3F blk: 4.3%; Vif-A3G inh: -1.8%; TRPML1 blocker: -5.0; TRPML1 ag: 0.0; 12-LOX inh: 20µM*; Glioma ERSR ind: 4.0%

How did CCc1nc2ccccc2c(C(=O)OCC(=O)NCC(F)(F)F)c1C do in these assays?
12-LOX inh: -28.0%

What do the screens show for `Cc1ccc2snc(C(=O)N3CCN(C(=O)Nc4ccccc4)CC3)c2c1`?
12-LOX inh: 10.5%

How did CC(C)C(C)(C#N)NC(=O)CC1CC2CCC1C2 (stereo not drawn) do in these assays?
12-LOX inh: 1.2%

Results for Cc1ccc(N2NC3(CCC(C)CC3)NC2=S)cc1 (stereo not drawn) ?
12-LOX inh: 1.26µM*

Results for Cc1ccc(NC(=S)NCc2ccc3c(c2)cc(C)n3C)c(C)c1 ?
Vif-APOBEC3F blk: -5.1%; Vif-A3G inh: 5.2%; TRPML1 blocker: 16.3; TRPML1 ag: 1.7; 12-LOX inh: 35.5µM*; Glioma ERSR ind: -4.7%

How did O=C(Cc1ccsc1-c1ccccc1)NO do in these assays?
Vif-APOBEC3F blk: -6.2%; Vif-A3G inh: -9.1%; TRPML1 blocker: 6.2; TRPML1 ag: -0.9; 12-LOX inh: 15.8µM*; Glioma ERSR ind: inconclusive

How did CCCC(=O)Nc1ccc(O)c(-c2nc3cc(C)cc(C)c3o2)c1 do in these assays?
12-LOX inh: -7.5%

Results for Fc1ccc(N/N=C/c2ccc(F)c(F)c2)c(F)c1 ?
12-LOX inh: 7.94µM*

How did COc1ccccc1-n1cnc2cc(NCc3ccccn3)ccc21 do in these assays?
Vif-APOBEC3F blk: -18.4%; Vif-A3G inh: -21.7%; TRPML1 blocker: -50.5*; TRPML1 ag: -0.4; 12-LOX inh: -21.1%; Glioma ERSR ind: -3.3%

How did N#C/C(=C/c1ccc(OC(F)F)cc1)C(N)=S do in these assays?
12-LOX inh: 31.6µM*

Results for Cc1ccc(NC(=O)C2=C(N3CCOCC3)c3ccccc3S2(=O)=O)cc1 ?
12-LOX inh: 6.3%

Results for CCn1c(-c2ccc3ncccc3c2)n[nH]c1=S ?
Vif-APOBEC3F blk: 3.0%; Vif-A3G inh: -0.4%; TRPML1 blocker: 11.3; TRPML1 ag: -0.5; 12-LOX inh: inconclusive; Glioma ERSR ind: -2.6%

Results for COc1ccc2c(C)c(CC(=O)NCc3ccc(F)cc3)c(=O)oc2c1 ?
12-LOX inh: -23.0%

What do the screens show for `Cc1ccc(CN(C)C(=O)c2cc(-c3ccncc3)nc3ccccc23)o1`?
12-LOX inh: 10.3%

Results for COc1ccc(CNc2nc3ccccc3nc2NS(=O)(=O)c2cccc3nsnc23)cc1 ?
12-LOX inh: 6.3%
